# Bioassay records as filed in PubChem BioAssay.
# An excerpt weighted towards active compounds, which were near 12% of everything screened.
# L3MBTL1 inh – qHTS Assay for the Inhibitors of L3MBTL1. Potency, µM (series often up to 57.1 µM), hits mostly inhibitors. Lethal(3)malignant brain tumor-like protein 1 (Homo sapiens), Q9Y468. AID 485360, 2010. 230,000 tested, 0.66% active. AlphaScreen L3MBTL1–H3K9me1 peptide binding; further: nearly all actives have a fitted effect of over 60% in size
#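 L3MBTL1 (50 nM) pre-complexed 30 min with biotinylated H3(1-15)K9me1 peptide (75 nM), then compounds added for 30 min at room temperature; AlphaScreen streptavidin donor/nickel chelate acceptor beads (10 ug/mL final) read after 30 min dark incubation.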
# G9a inh – qHTS Assay for Inhibitors of Histone Lysine Methyltransferase G9a; Histone-lysine N-methyltransferase EHMT2 (Homo sapiens), Q96KQ7; G9a H3K9 monomethylation, AlphaScreen, 2 h; Potency, µM (highest dose often 102 µM), actives largely listed as inhibitors; 350,000 tested, 8.8% active; AID 504332, 2011; further: nearly all actives have a fitted effect of over 75% in size
# Target sequence (Q96KQ7 913-1193 limits assumed): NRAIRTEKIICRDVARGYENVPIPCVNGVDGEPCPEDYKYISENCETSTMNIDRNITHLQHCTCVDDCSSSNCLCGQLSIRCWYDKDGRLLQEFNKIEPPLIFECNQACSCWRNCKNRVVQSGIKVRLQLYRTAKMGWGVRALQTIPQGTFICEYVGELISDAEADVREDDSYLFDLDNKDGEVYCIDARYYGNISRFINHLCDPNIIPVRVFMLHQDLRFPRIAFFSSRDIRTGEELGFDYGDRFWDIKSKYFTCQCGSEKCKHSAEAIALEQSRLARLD
#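 Methyltransferase reactions run at room temperature for 2 h (20 nM enzyme, 500 nM biotin-H3K9 peptide, 20 uM SAM) after a 15 min compound preincubation; product detected by AlphaScreen beads and anti-H3K9me1 antibody.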
# JMJD2A Tudor inh – qHTS Assay for Inhibitors of JMJD2A-Tudor Domain. AlphaScreen JMJD2A-Tudor / H3K4me3 peptide binding. Potency, µM (doses to about 114 µM), actives largely listed as inhibitors. 390,000 tested, 4.4% active; further: nearly all actives have a fitted effect of over 50% in size
# BAZ2B block – qHTS Assay for Inhibitors of BAZ2B. AID 504333, 2011. Potency, µM (highest dose often 114 µM), hits mostly inhibitors. Bromodomain adjacent to zinc finger domain protein 2B (Homo sapiens), Q9UIF8. AlphaScreen BAZ2B-H3K14Ac peptide displacement. 360,000 tested, 4.4% active; further: nearly all actives have a fitted effect of over 60% in size
#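 Complex of BAZ2B and biotin-H3K14Ac (50 nM apiece) forms over 30 min at RT, then faces library compounds up to 110 uM for another 30 min; AlphaScreen beads added, 20 min dark incubation, luminescence read.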
# HP1b chromo inh – HTS for Inhibitors of HP1-beta Chromodomain Interactions with Methylated Histone Tails; Chromobox protein homolog 1 (Homo sapiens), P83916; AlphaScreen HP1-beta / biotin-H3K9me3 peptide binding; Potency, µM (top dose mostly 114 µM), most hits filed as inhibitors; 390,000 tested, 0.56% active; AID 540317, 2011; further: nearly all actives have a fitted effect of over 70% in size
# Target sequence (P83916 whole entry, looked up): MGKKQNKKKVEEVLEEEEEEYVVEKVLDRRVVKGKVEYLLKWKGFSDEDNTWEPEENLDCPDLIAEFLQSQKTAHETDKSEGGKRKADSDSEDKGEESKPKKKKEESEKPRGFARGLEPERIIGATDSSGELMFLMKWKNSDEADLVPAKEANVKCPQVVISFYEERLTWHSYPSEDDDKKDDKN
#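 AlphaScreen: HP1-beta (50 nM) preformed 30 min with biotin-H3(1-18)K9me3 peptide (50 nM) in PBS pH 7.4, 0.01% Tween-20. Compound added for 30 min at RT, then streptavidin donor/nickel chelate acceptor beads (10 ug/mL) for 30 min.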
# Sfp inh – qHTS Assay for Inhibitors of Bacillus subtilis Sfp phosphopantetheinyl transferase (PPTase); 4'-phosphopantetheinyl transferase ffp (Bacillus subtilis), Q9F4F7; Biochemical Sfp PPTase activity, qHTS; Potency, µM, hits mostly inhibitors; 310,000 tested, 3.5% active;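 further: the enzyme is Sfp with the accession as filed and its product quenches rhodamine fluorescence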
#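 Fluorescence-quenching assay: 15 nM Sfp-PPTase preincubated 15 min at room temperature with compound, then 5 uM rhodamine-CoA and 12.5 uM BHQ-2-labelled YbbR peptide added. Fluorescence (ex 525/em 598 nm) read at start and after 30 min; difference gives rate.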
# Hits are given with their value; 0 = inactive; ? = inconclusive; - = not tested or not shown; [ ] = dose if it differs, or a comment. The call rests on the fitted dose curve; in most records, active means well fitted curve in the direction sought with a large enough effect; inconclusive means small, poorly fitted or top-dose-only effect, or another doubt; inactive means no such curve, though single readings can be large; an effect the other way counts as inactive or inconclusive.
SMILES,L3MBTL1 inh,G9a inh,JMJD2A Tudor inh,BAZ2B block,HP1b chromo inh,Sfp inh
Cc1cc(=O)[nH]c(SCC(=O)Nc2cccc3ccccc23)c1C#N,-,?,0,?,0,50µM
CNCCCCOc1ccccc1Cc1ccccc1,-,0,-,0,-,0
C/C(=N\NC(=O)c1cc(-c2cccc([N+](=O)[O-])c2)n[nH]1)c1ccccc1O,?,0,14µM,8.9µM,0,0
CC1CN(C(=O)/C=C/c2ccccc2[N+](=O)[O-])CC(C)O1 (centres undefined),0,0,10µM,0,0,0
CC(OC(=O)c1nsc(Cl)c1Cl)C(=O)NCCc1ccccc1 (centres undefined),-,0,0,0,0,0
O=C(O)CSc1nnc(Cc2ccccc2)n1-c1ccccc1,0[11.4 µM],11µM,0,0,0,0
COc1ccccc1C(=O)Nc1ccccc1OCc1cc(=O)n2cc(C)sc2n1,-,0,0,0,0,-
COc1ccc(Br)cc1CNC(=O)CN1C(=O)C(c2ccccc2)Oc2cccnc21 (centres undefined),-,0,0,50µM,0,0
COC(=O)[C@@]1(Cc2ccc(OC)cc2)[C@H]2c3cc(C(=O)N4CCCC4)n(CCF)c3C[C@H]2CN1C(=O)c1ccccc1,-,-,-,-,-,0
O=C(N/N=C/c1ccc([N+](=O)[O-])o1)C(O)c1ccccc1 (centres undefined),-,0,0,0,0,0
O=C(CC(c1ccccc1)c1ccco1)Nc1nccs1 (centres undefined),0,50.1µM,0,?,0,0
C/C(=N\NC(=O)c1cnccn1)c1ccc([N+](=O)[O-])cc1,0,0,22µM,0,0,0
CC(c1n[nH]c(=S)n1-c1ccc(F)cc1)N1CCCCC1 (centres undefined),?,35µM,?,0,0,0
Cc1cc(C)n(/N=C/c2c[nH]c3ccccc23)c(=O)c1,0,0,0,0,0,0
CN(C)CCCN(C(=O)c1ccc(C(=O)c2ccccc2)cc1)c1nc2ccc(F)cc2s1,-,?,0,?,0,0
CCCn1c(C)nc2c(NCCN3CCOCC3)nc(C)nc21,-,-,-,-,-,0
CC1CCCC(C)N1C(=O)COC(=O)CSc1ccc([N+](=O)[O-])cc1 (centres undefined),0,?,0,0,0,-
Cn1c(=O)c(-c2ccc(F)cc2)nc2cnc(OCc3ccccc3)nc21,-,0[0.501 µM],-,-,-,0
Cc1ccc(NC(=O)Cc2nnc(SCC(=O)NC3=NCCS3)n2C)cc1,-,?,0,?,0,0
CC(C)(C)n1cnc2cc(NCc3cccs3)ccc21,-,0,0,0,0,0
CCOC(=O)C1CCN(C(=O)Cn2nc(C)n3c(cc4sccc43)c2=O)CC1,-,0,0,0,0,-
COc1ccc(NC(=O)c2c(NCc3cccc(F)c3)sc3c2CCC3)c(OC)c1,-,?,0,0,0,-
O=C(Cc1ccccn1)Nc1ccccc1,0,40µM,0,?,0,0
O=C(Nc1nnc(-c2cccs2)s1)C1CC1,0,22.4µM,0,0,0,0
CC(C)c1nnc(N2C(=O)c3oc4ccccc4c(=O)c3C2c2ccco2)s1 (centres undefined),0,0,0,0,0,0
Cn1cccc1/C=N/NC(=O)CNc1ccc2ccccc2c1,0,3.98µM,56.2µM,25.1µM,?,0
COc1ccc(Cl)cc1NC(=S)Nc1cccnc1,0[11.4 µM],?,0,0,0,25µM
CCOC(=O)C1(C)C=C(Nc2ccc(O)cc2)C(=O)N1c1ccc(O)cc1 (centres undefined),0,8.9µM,?,50µM,0,50µM
Fc1ccc(-c2n[nH]c(=S)n2Cc2ccccc2)cc1,-,?,18µM,0,0,0
